# Results taken from PubChem BioAssay AID588689 (Southern Research Specialized Biocontainment Screening …, 2011).
# Among all 340,000 compounds or so, about 1,000 (0.29%) were called active. No stated cut-off is given here; in the data, inconclusive means inhibition above about 29% without an active follow-up result; inactive means below that. The list is a sample of the results. Results with a measured potency or affinity are listed apart.
# Molecular target: Genome polyprotein (Dengue virus type 2 (strain 16681-PDK53)) (UniProt P29991)
# Assay: flavivirus cap methylation enzyme inhibition – biochemical, confirmation dose response, primary screen (AID 588689)
# Conditions: Dengue-2 NS5 methyltransferase capping enzyme assay, at 25 µM, stronger effect = higher value
# [1] = measured here: pilot screen replicate inhibition
SMILES,inhibition,inhibition [1]
CC1(C(=O)N2CCN(c3ccc([N+](=O)[O-])cc3)CC2)CC1(Cl)Cl (stereo not given),-2.36% (inactive),–
CN(CC(=O)Nc1ccc(F)cc1)C(=O)CSc1nccn1C,7.2% (inactive),–
Cn1nc(C(=O)NCc2cccc(Cl)c2)c2c1-c1ccccc1S(=O)(=O)C2,5.32% (inactive),–
COc1cccc(C(=S)N2CCOCC2)c1OS(=O)(=O)c1ccc(Cl)cc1,1.61% (inactive),–
CC(C)Cc1ccc(C(C)NC(=O)Cc2ccc(S(=O)(=O)N3CCOCC3)s2)cc1 (stereo not given),-1.45% (inactive),–
O=C(Nc1ccccc1[N+](=O)[O-])c1cccc(N2C(=O)CCC2=O)c1,-7.81% (inactive),–
O=C(O)c1cnc(-c2ccccc2)nc1C(F)(F)F,-8.19% (inactive),–
COC(=O)Nc1nc(-c2ccccc2)c(C(=O)c2ccccc2)s1,-4.12% (inactive),–
COc1cccc(-c2ccc3ncnc(NCc4cccc(C)c4)c3c2)c1,-0.8% (inactive),–
COc1ccc(CNC(=O)/C=C/c2cc3c(cc2Br)OCO3)cc1,-8.34% (inactive),–
COc1cc(C(=O)O)c2c(c1C)OC(=O)c1c(C)cc(O)c(C=O)c1O2,0.72% (inactive),–
COc1cc(/C=C2\OC(=O)c3c(OC)cccc32)ccc1O,-20.1% (inactive),–
O=C(O)C1C2CCC(O2)C1C(=O)Nc1ccc(Br)cc1F (stereo not given),-6.36% (inactive),–
C=CCC[C@@H](Cc1ccc(F)cc1)C(=O)OC[C@@H](Cc1ccccc1)NC(=O)[C@@H](CC=C)CC(=O)N[C@@H](CO)Cc1ccccc1,-4.81% (inactive),–
N=C1/C(=C/c2cccs2)C(=O)N=C2SN=C(SCc3ccccc3)N12,-11.6% (inactive),–
CC(C)CSC1=NSC2=NC(=O)/C(=C\c3cccs3)C(=N)N12,24.3% (inactive),–
CCCCCCCCCCNC(=O)CCn1[nH]c(=O)c2ccccc2c1=O,-4.1% (inactive),–
Cc1cccc(C)c1OCCn1nnc2ccccc21,1.31% (inactive),-3.03%
COc1cc(/C=C2/C(=O)N(c3ccc(C(=O)O)cc3)N=C2C)cc(OC)c1O,-28.1% (inactive),–
COc1cc(/C=C2/C(=O)N(c3cccc(Br)c3)N=C2C)cc(OC)c1O,-25.2% (inactive),–

SMILES,inhibition,inhibition [1]
COc1ccc(/C=C2\N=C(C)N(c3ccc(C(=O)O)cc3)C2=O)cc1OC,-13.8% (inactive),–
COc1cc(/C=C2\C(=O)N(CCC#N)N=C2C)ccc1OCC(=O)Nc1ccccc1,27.7% (inactive),–
Cc1ccccc1NC(=O)Cn1nnc(S(=O)(=O)c2ccc(C(C)(C)C)cc2)c1N,-3.62% (inactive),–
NC(=O)N/N=C/c1ccc(-c2cccc(C(F)(F)F)c2)o1,-7.73% (inactive),–
Fc1cccc(/C=C2\CCCC3=C2NC(=S)NC3c2cccc(F)c2)c1 (stereo not given),3.88% (inactive),–
Cc1ccc(SC2=C(Sc3ccc(C)cc3)C(=O)c3ccccc3C2=O)cc1,22.2% (inactive),–
COC1=C(Nc2ccc(C)cc2)C(=O)c2ccccc2C1=O,1.28% (inactive),–
COc1ccc(CN2CC(C(=O)NCCN3CCOCC3)CC2=O)cc1 (stereo not given),0.54% (inactive),–
O=C(CN1C(=O)COc2ccc(Cl)cc21)N1CCc2ccccc21,-2.43% (inactive),–
Cc1cc(C)n(-c2nc3ccccc3c(=O)n2OCC#N)n1,-1.94% (inactive),–
CC(=O)Oc1ccc(N(C(C)=O)S(=O)(=O)c2ccc(C)cc2)c2ccccc12,-8.55% (inactive),–
CC(=O)Oc1ccc(N(C(C)=O)S(=O)(=O)c2ccccc2)c2ccccc12,6.04% (inactive),–
O=C(NCCCn1ccnc1)c1ccc(Cl)s1,-4.6% (inactive),–
O=S(=O)(O)c1ccc(N=Nc2ccccc2)cc1,-9.54% (inactive),–
O=S(=O)(Nc1ccc(N=Nc2ccc(O)c3ccccc23)cc1)c1ccccc1,6.54% (inactive),–
O=C(C[n+]1ccc(C(=O)c2ccccc2)cc1)Nc1ccccc1OC(F)F,-15.9% (inactive),–
O=P(C(=S)Nc1ccccc1Cl)(c1ccccc1)c1ccccc1,-1.15% (inactive),–
O=C(Nc1ccccc1)c1ccccc1NS(=O)(=O)c1ccc(Cl)s1,10.3% (inactive),–
Cc1ccc(NC(=O)c2ccccc2NS(=O)(=O)c2ccc(Cl)s2)cc1,-0.66% (inactive),–
COC(=O)[C@]1(C)N[C@H](CN(C)S(=O)(=O)c2ccc(OC)cc2)[C@@H]2C(=O)N(C)C(=O)[C@@H]21,-4.63% (inactive),-0.915%

SMILES,inhibition,inhibition [1]
Cc1ccc(S(=O)(=O)N2CCOCC2)cc1C(=O)NC1CCCC(C)C1C (stereo not given),1.47% (inactive),–
CCCC1=C([O-])C2N=CC=CC2=[N+](c2ccccn2)C1=O (stereo not given),-1.93% (inactive),–
O=C1c2ccccc2C(O)N1c1ccc(Cl)cc1 (stereo not given),-2.08% (inactive),–
COC(=O)C1OC2(OC1C(=O)OC)c1ccccc1-c1ccccc12 (stereo not given),-6.04% (inactive),–
CC(C)(Oc1ccc(Cl)cc1)C(=O)NC1CCSC1=O (stereo not given),-4.81% (inactive),–
CCOC(=O)N1CCC(NC(=S)Nc2ccc3nc(N4CCN(CC)CC4)cc(C)c3c2)CC1,-6.96% (inactive),–
COc1ccc(-c2cc(C(=O)NCCN3CCOCC3)c3ccccc3n2)c(OC)c1,-2.05% (inactive),–
Cc1cccc(N(CC(=O)O)CC(=O)O)c1,0.96% (inactive),–
CSC(=CC(=O)c1ccccc1)SC,-2.05% (inactive),–
COc1cccc(C(=O)C(C#N)=C(SC)SC)c1,12.4% (inactive),–
Cc1c(C(=O)Nc2cccc([N+](=O)[O-])c2)sc2ncn(CC(=O)N3CCOCC3)c(=O)c12,-4.39% (inactive),–
Cc1nc2ccc(Br)cc2c(-c2ccccc2)c1C(=O)O,1.96% (inactive),–
Cc1cccc(Nc2nnc(SCC(=O)NC3CCCc4ccccc43)s2)c1C (stereo not given),-1.45% (inactive),–
CC(=O)Nc1ccc(-c2sc(Nc3cccc4ccccc34)n[n+]2-c2ccccc2)cc1,-7.03% (inactive),–
CSc1ccc(-c2sc(Nc3ccccc3)n[n+]2-c2ccccc2)cc1,-11.6% (inactive),–
CCOC(=O)c1cnc2c(C)c(Cl)ccc2c1N1CCN(CC)CC1,-10.3% (inactive),–
Cc1[nH]c2ccccc2c1-c1nc2ccccc2[nH]c1=O,-8.14% (inactive),–
Cc1[nH]c2ccccc2c1-c1nc2ccccc2[nH]1,-3.22% (inactive),–
